# In PubChem BioAssay (NCI):
# The panel holds about 83,000 compounds, 20% with a hit somewhere; the sample as a whole holds those more often.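 For each line, cells grew in 96-well plates with the test compound present at a single concentration for 48 hours.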 Unmarked numbers belong to inactive results. Active and inactive are the calls of the source. How the source made its calls: active means growth percent below 10; inactive means the rest.
# Tested on: MALME-3M melanoma
# Assay: NCI-60 one-dose screen, 48 h (100 = growth as untreated, 0 = no growth, -100 = all killed)
# Conditions: 10 µM unless noted
row,Structure (SMILES),growth
1,C=CCC1(CC)C(=O)NC(=S)NC1=O,108%
2,O=C(CF)N(O)c1ccc(/C=C/c2ccccc2)cc1,82.9%
3,Nc1nc(N)c(-c2ccc(Cl)c(Cl)c2)c(/C=C/c2ccc(S(=O)(=O)F)cc2)n1,86.9%
4,Oc1ccc(O)c2c1C1(Cl)C(Cl)=C(Cl)C2(Cl)C1(Cl)Cl,20%
5,CN(C)P1(N(C)C)=NP(N(C)C)(N(C)C)=NP(N(C)C)(N(C)C)=N1,106%
6,CCCCNCCc1ccccn1,101%
7,CNC(=O)Oc1cccc(OC)c1,115%
8,C=C=[CH][Sn]([c]1ccccc1)([c]1ccccc1)[c]1ccccc1,-36.6% (active)
9,NC(=O)SCC(=O)Nc1ccc([As](=O)(O)O)cc1,122%
10,C[C@]12CC[C@H]3[C@@H](C[C@@H]4N=C(c5ccc(O)cc5)S[C@@]45C[C@H](O)CC[C@]35C)[C@@H]1CC[C@@H]2O,72.4%
11,CC1(C)N=C(N)N=C(N)N1c1ccc(CCCCc2ccc(S(=O)(=O)F)cc2)cc1,52.8%
12,COc1cc2c(cc1OC)CN(C)C(C)C2 (stereo unspecified),95.9%
13,c1ccc2nc(OCCN3CC3)ccc2c1,113%
14,CC1(C)N=C(N)N=C(N)N1c1ccc(CNC(=O)Nc2ccc(S(=O)(=O)F)c(Cl)c2)c(Cl)c1,54.5%
15,c1ccc(-c2ccc3ccccc3[o+]2)cc1,101%
16,CSc1ccccc1NP1(=O)OCC(C)([N+](=O)[O-])CO1 (stereo unspecified),120%
17,CC1COC(=O)C1 (stereo unspecified),98.2%
18,C[CH2][Pb]([CH2]C)([CH2]C)[O]C(=O)COc1ccccc1,21.8%
19,COc1ccc(/C=C\c2cc(OC)c(OC)c(OC)c2)cc1N/C=C\C(=O)c1c[nH]c2ccccc12,57.8%
20,CCCC(C)(C)c1ccc2c(c1)OC(C)(C)[C@@H]1CC=C(C)C[C@@H]21,93.6%
21,OC1(c2ccc(Cl)cc2Cl)c2ccccc2C2=NCCN21 (stereo unspecified),100%
22,O=C(Nc1ccc(S(=O)(=O)F)cc1)Oc1ccccc1,101%

# Tested on: MDA-MB-231 breast
# Assay: as above
# Conditions: 10 µM unless noted
row,Structure (SMILES),growth
1,Fc1ccc(C2=NN(c3ccccc3)C(c3sc(N(CCCl)CCCl)nc3Cl)C2)cc1 (stereo unspecified),69%
2,CC[C@H](C)[C@H](NC(=O)Nc1ccccc1)C(=O)N(C)[C@H](C[C@@H](OC(C)=O)c1nc(C(=O)N[C@@H](Cc2ccccc2)C[C@H](C)C(=O)OC)cs1)C(C)C,-4.27% (active)
3,c1ccc(CCN2CCCCC2Cc2ccccc2)cc1 (stereo unspecified),96.4%
4,CC(=O)O[C@H]1CCC2(C)C(=CCC3C2CCC2(C)/C(=N/OC(=O)c4ccc(N(CCCl)CCCl)cc4)CCC32)C1 (stereo partly specified),40.5%
5,O=[As]c1ccc(C(=O)c2ccc(Oc3ccccc3)cc2)cc1 (stereo unspecified),-98.4% (active)
6,O=[N+]([O-])c1cc([N+](=O)[O-])c(Cl)c(Cl)c1Cl,22.3%
7,Cc1cc(NC(=O)NCCOc2ccc(N3C(N)=NC(N)=NC3(C)C)cc2Cl)ccc1S(=O)(=O)F,58%
8,COc1ccc2c(c1)NC1=C(C(=O)OC1)C2c1cc(OC)c(OC)c(OC)c1 (stereo unspecified),6.08% (active)
9,C=CCc1ccc(OC(=O)Cc2ccccc2)c(OC)c1,106%
10,CC(C)(O)/C=C/C(=O)[C@](C)(O)[C@H]1[C@H](O)C[C@@]2(C)[C@@H]3CC=C4[C@@H](C=C(O)C(=O)C4(C)C)[C@]3(C)C(=O)C[C@]12C,-25% (active)
11,C[C@]12CCc3sc(-c4ccc(Cl)cc4)nc3C1=CC[C@@H]1[C@@H]2CC[C@]2(C)C(=O)CC[C@@H]12,64.3%
12,C=CCC1(CC)C(=O)NC(=S)NC1=O,109%
13,NC(Cc1ccc2c(c1)OCO2)c1ccc2c(c1)OCO2 (stereo unspecified),107%
14,O=C(CF)N(O)c1ccc(/C=C/c2ccccc2)cc1,73.4%
15,COc1ccc(/C=C(/C(=O)N2CCCC2)c2cc(OC)c(OC)c(OC)c2)cc1N,62%
16,Nc1nc(N)c(-c2ccc(Cl)c(Cl)c2)c(/C=C/c2ccc(S(=O)(=O)F)cc2)n1,104%
17,Nc1c(Br)cc([N+](=O)[O-])cc1[N+](=O)[O-],105%
18,Oc1ccc(O)c2c1C1(Cl)C(Cl)=C(Cl)C2(Cl)C1(Cl)Cl,41.3%
19,CN(C)P1(N(C)C)=NP(N(C)C)(N(C)C)=NP(N(C)C)(N(C)C)=N1,107%
